# Test results as given in the supplement of paper PMC11219838.
# Test system: Ditylenchus dipsaci
# Assay: proportion of mobile D. dipsaci (mixed stage) relative to DMSO control (fraction of DMSO control); higher = more viable, less nematicidal, active = 0.86 or less; extreme values may be limits of the assay
# Details: 60 µM; 5 days; temperature: 20 °C
# In short: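 Ditylenchus dipsaci nematodes were cultured on pea plants in Gamborg B-5 agar, then extracted into water through a filter funnel, and roughly 20 worms in distilled water were placed in each well of a 96-well plate. Compound was pinned in to a final concentration of 60 µM (0.6% v/v DMSO), and the sealed plates were shaken at 200 rpm for 5 days at 20 °C. Mobile worms were counted under the microscope after 2 µL of 1 M NaOH was added. Mobility is given relative to DMSO controls as the mean of two biological replicates.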
row,Compound,proportion of mobile D. dipsaci
1,Cc1ccc(-c2nc(-c3ccc4c(c3)OCO4)no2)cc1,1 (inactive)
2,Clc1ccc(-c2noc(-c3ccc4c(c3)OCCO4)n2)cc1,1 (inactive)
3,COc1ccc(-c2noc(-c3ccc(C)cc3)n2)cc1,0.932 (inactive)
4,COc1ccc(Cl)cc1-c1nc(-c2ccccc2C)no1,1 (inactive)
5,CCOc1nc(-c2ccc(C)cc2)ccc1-c1noc(-c2ccncc2)n1,1 (inactive)
6,CCCCCSc1nnc(-c2ccc(Cl)cc2Cl)o1,1 (inactive)
7,Cc1cc(OCc2nc(-c3ccncc3)no2)c(C)c(C)c1Br,1 (inactive)
8,Cc1cccc(-c2noc(-c3cccc(Br)c3)n2)c1,1 (inactive)
9,COc1ccc(-c2noc(-c3ccc(C)cc3Cl)n2)cc1,1 (inactive)
10,Clc1ccc(-c2nc(-c3ccc4c(c3)OCO4)no2)cc1,1 (inactive)
11,Cc1cc(Cl)ccc1OCc1nc(-c2ccncc2)no1,1 (inactive)
12,O=C(CSc1nnc(-c2ccc(Br)cc2)o1)Nc1cccc2ccccc12,1 (inactive)
13,O=S(=O)(CCC(F)=C(F)F)c1ncc(Cl)s1 [fluensulfone],1 (inactive)
14,C#CCOc1ccc(-c2nc(-c3ccccc3)no2)cc1,1 (inactive)
15,O=C(CSc1nnc(-c2cccc(Cl)c2)o1)NC1CCCCC1,1 (inactive)
16,CCCc1nnc(SCc2nnc(-c3ccccc3)o2)o1,1 (inactive)
17,COc1ccc(Cl)cc1-c1noc(-c2cccc(C)c2)n1,1 (inactive)
18,CCn1cc(C(=O)CSc2nnc(-c3ccccc3)o2)c2ccccc21,1 (inactive)
19,CC(Oc1ccc(C(C)(C)C)cc1)c1nc(-c2ccncc2)no1 (centres undefined),1 (inactive)
20,CCc1ccc(OCc2nc(-c3ccccn3)no2)cc1,1 (inactive)

row,Compound,proportion of mobile D. dipsaci
1,COc1nc(C)ccc1-c1noc(-c2ccc(Cl)cc2)n1,1 (inactive)
2,Cc1ccccc1-c1noc(-c2ccccc2C(=O)NCc2ccccc2)n1,1 (inactive)
3,c1ccc(-c2noc(COc3cccc4ccccc34)n2)nc1,1 (inactive)
4,Cc1cccc(OCc2nc(-c3ccccc3Cl)no2)c1,1 (inactive)
5,O=C(CSc1nnc(-c2ccc(Cl)cc2Cl)o1)N1CCCCC1,1 (inactive)
6,O=C(CSc1nnc(-c2ccccc2Cl)o1)NCc1ccco1,1 (inactive)
7,COc1ccc(-c2noc(-c3cccc(C)c3)n2)cc1,1 (inactive)
8,COc1cccc(-c2noc(COc3ccccc3C)n2)c1,1 (inactive)
9,Cc1ccccc1CSc1nnc(-c2ccco2)o1,1 (inactive)
10,O=C(CSc1nnc(-c2ccco2)o1)Nc1cccc(C(F)(F)F)c1,1 (inactive)
11,CCOC(=O)c1sc(NC(=O)CSc2nnc(-c3ccc(Cl)cc3)o2)c(C#N)c1C,1 (inactive)
12,Cc1nc(CSc2nnc(-c3ccccc3)o2)cs1,1 (inactive)
13,COc1nc(C)ccc1-c1noc(-c2ccccc2Cl)n1,1 (inactive)
14,Fc1ccc(-c2nc(-c3ccc4c(c3)OCO4)no2)cc1,1 (inactive)
15,O=C(CSc1nnc(-c2ccccc2)o1)Nc1ccc(F)cc1F,1 (inactive)
16,COc1ccccc1-c1nnc(SCc2ccccc2C#N)o1,1 (inactive)
17,COc1nc(-c2ccccc2)ccc1-c1noc(-c2ccco2)n1,1 (inactive)
18,Cc1ccc(-c2noc(-c3ccc4c(c3)OCCO4)n2)cc1,1 (inactive)
19,Cc1cc(OCc2nc(-c3ccccc3)no2)cc(C)c1Cl,1 (inactive)
